Gli-Sufu block: antagonists of Gli-Sufu signaling; Sufu-KO-LIGHT fibroblasts, Gli luciferase reporter luminescence; inhibition, % at 5 µM; AID 588413; 0.74% of 340,000 active;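 active = inhibition above about 55%, limit read from the data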;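 also: 0% = DMSO-treated cells and 100% = wells with medium but no cells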
GalR3 antagonist: antagonists of human GalR3; O60755; HEK293 GalR3-CNG cAMP membrane potential fluorescence; galR3 body fused to GalR1 C-terminus; inhibition, % at 3 µM; 0.44% of 360,000 active; AID 651719;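 active = inhibition above the screen-wide average plus 3 SD, cut at about 13% in these data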;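 also: forskolin and galanin both at EC90 stimulate the cells; cAMP rise reported by CNG channel membrane potential dye signal; 0% = forskolin plus galanin with DMSO and 100% = forskolin alone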
Target sequence (O60755 1-299 limits assumed): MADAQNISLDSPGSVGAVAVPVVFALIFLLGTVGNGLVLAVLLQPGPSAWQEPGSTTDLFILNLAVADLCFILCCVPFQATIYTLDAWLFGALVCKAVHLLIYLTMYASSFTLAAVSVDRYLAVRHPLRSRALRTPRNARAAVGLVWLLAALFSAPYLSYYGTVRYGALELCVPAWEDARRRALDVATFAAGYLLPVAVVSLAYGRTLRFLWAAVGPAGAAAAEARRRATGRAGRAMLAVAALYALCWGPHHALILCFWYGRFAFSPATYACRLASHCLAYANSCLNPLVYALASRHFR
H9c2 protect: protects H9c2 cardiomyocytes from peroxide injury; H2O2 injury protection, ATPLite, 2 h; 0.63% of 360,000 active; protection from H2O2 cell death, % at 20 µM; AID 588492;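 active = compounds giving at least 50% protection of heart cells from peroxide-induced death in the single-dose screen, raw or plate-pattern-corrected value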;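 also: 0% = DMSO wells with peroxide and 100% = DMSO wells without peroxide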
SMARCA2 act: SMARCA2 function activation, primary screen; MG213 cells, MMTV-luciferase reporter, dexamethasone, overnight; activation, % at 9.1 µM; 1% of 370,000 active; in the data active = activation above about 7.8%;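 also: 0% = vehicle wells and 100% = reference activator wells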
FXN GAA850 act: frataxin GAA850 promoter activation; HEK293 lucGAA850 FXN promoter luciferase reporter, 24 h; percent of 10 µM SAHA response; activation, % at 6 µM; 0.56% of 360,000 active;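 active = activation above the average of all compounds screened plus 3 SD, cutoff fixed separately per campaign, cut at about 7.5% in these data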;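 also: 0% = DMSO wells and 100% = 10 µM SAHA wells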
COUP-TFII inh: inhibitors of human COUP-TFII (NR2F2) | P24468 | HEK293T NGFI-A luciferase reporter, luminescence | inhibition, % at 8.6 µM | 0.7% of 370,000 active | AID 686940;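 active = inhibition above a per-plate cutoff, mean inhibition of test wells between control levels plus 3 SD, cut at about 38% in these data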;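 also: cells cotransfected with COUP-TFII expression vector driving the NGFI-A reporter; 0% = median of COUP-TF2 test wells and 100% = reporter-only cells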
Target sequence (P24468 whole entry, looked up): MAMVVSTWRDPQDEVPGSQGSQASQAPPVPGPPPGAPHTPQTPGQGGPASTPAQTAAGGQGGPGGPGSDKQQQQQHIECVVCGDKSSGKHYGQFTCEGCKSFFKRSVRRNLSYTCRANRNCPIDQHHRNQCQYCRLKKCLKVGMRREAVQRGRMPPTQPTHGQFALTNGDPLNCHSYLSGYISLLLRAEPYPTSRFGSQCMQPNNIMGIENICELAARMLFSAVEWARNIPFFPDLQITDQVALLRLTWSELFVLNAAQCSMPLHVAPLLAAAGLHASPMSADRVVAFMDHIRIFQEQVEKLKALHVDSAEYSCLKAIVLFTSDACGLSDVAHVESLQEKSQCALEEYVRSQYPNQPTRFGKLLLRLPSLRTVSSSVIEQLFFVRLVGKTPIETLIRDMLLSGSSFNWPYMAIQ
VP16 Luc counter: inhibits VP16 reporter, flagging COUP-TFII antagonist hits. 25% of 2,500 active. HEK293 Gal4-VP16 luciferase reporter, luminescence. inhibition, % at 8.5 µM. AID 687007. shares compounds with COUP-TFII inh; in the data active = inhibition above about 13%
COUP-TFII conf: COUP-TFII (NR2F2) inhibition, confirmation assay | shares compounds with COUP-TFII inh | HEK293 NGFI-A luciferase reporter, luminescence | inhibition, % at 8.5 µM | 45% of 2,500 active;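 active = mean inhibition over three repeats above a set limit taken from the earlier primary screen, cut at about 38% in these data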;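 also: 100% = cells given the luciferase reporter alone without the COUP-TF2 vector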
* hit, by the source's call; x = not tested or not shown. The list is not random: actives were taken first. Their share in the collection is about 3.4%.

SMILES	Gli-Sufu block	GalR3 antagonist	H9c2 protect	SMARCA2 act	FXN GAA850 act	COUP-TFII inh	VP16 Luc counter	COUP-TFII conf
Cc1ccc(-c2ccc(SCC(=O)NC3CCCC3)nn2)cc1	-13.5	-1.8	-8.7	-1.1	4.0	4.4	x	x
CCCCCC(=O)N(O)C1CC(=O)N(c2ccccc2)C1=O (centres undefined)	-0.4	-1.4	-34.4	-1.2	1.4	41.1*	-3.8	36.1
Cc1nn(C)c(C)c1CNC(=O)c1nn2c(c1Cl)NC(c1cccs1)CC2C(F)(F)F (centres undefined)	45.5	-4.2	-10.9	-3.2	-4.6	40.1*	-5.3	11.3
CC(=O)Nc1ccc(NC(=O)N2CCOCC2)cc1	x	-5.2	2.7	-2.0	-2.8	1.3	x	x
Cc1cc(C)c(N(CC(=O)NCc2ccccc2)C(=O)c2csnn2)c(C)c1	-34.6	-9.7	-4.6	5.3	-2.1	-14.8	x	x
Nc1ncnc(Sc2ccccc2)c1[N+](=O)[O-]	-8.3	-3.0	-1.7	0.5	-0.6	2.2	x	x
Fc1ccc(-c2n[nH]c(=S)n2N=Cc2ccc(-c3ccccc3)cc2)cc1	x	x	x	-1.9	x	2.4	x	x
Cc1nc2ccc(NC(=O)c3ccc(S(=O)(=O)N(C)c4ccccc4)cc3)cc2s1	14.4	-11.3	0.3	-6.7	-1.2	49.1*	-17.9	7.7
COC(=O)c1cnn(-c2ccc(Cl)cc2)c1/C=N/NC(N)=S	6.4	-8.3	3.3	-8.1	-3.3	43.3*	3.6	25.1
N#Cc1c(N)n[nH]c1CCCN	1.0	-1.2	5.4	3.9	1.6	11.6	x	x
CCc1ccc(C(=O)CSc2nc3ccccc3c(=O)[nH]2)cc1	-18.9	-3.1	17.2	1.7	-2.9	-12.3	x	x
COC(=O)COc1ccc2oc(=O)cc(-c3cc4ccccc4o3)c2c1	-7.4	8.1	25.7	4.7	1.3	-9.5	x	x
CCc1ccc(NC(=O)c2cc(S(=O)(=O)N3CCc4ccccc43)cn2C)cc1	27.3	x	-23.1	-1.0	-0.2	-2.7	x	x
CCOc1ccc(/C=N/Nc2ccccn2)cc1OC	-52.1	-1.5	-9.4	2.0	6.1	-52.8	x	x
COCCn1c(C)cc(C2=NNC(=Nc3ccccc3F)SC2)c1C	33.9	-5.1	-9.0	-12.1	-18.8	90.0*	35.7*	80.5*
O=[N+]([O-])c1cccc2[nH]c(CNc3nc(N4CCOCC4)nc4c3ncn4-c3ccsc3)nc12	x	x	x	x	x	66.7*	25.2*	40.8*
COc1ccc([N+](=O)[O-])cc1NC(=S)NC(NC(=O)C(c1ccccc1)c1ccccc1)C(Cl)(Cl)Cl (centres undefined)	-2.2	-6.1	-22.3	-8.4	-6.3	40.6*	0.0	12.5
Cc1cc(N2CCN(C(=O)c3ccco3)CC2)c2ccccc2n1	5.9	2.4	9.7	1.1	1.2	-15.2	x	x
COc1cc(C=O)ccc1OCc1cccc(Br)c1	-34.5	0.1	-7.5	0.4	3.0	-31.4	x	x
COc1cc(NC(=O)Nc2cccn3nc(COCCO)nc23)cc(OC)c1OC	x	-7.2	-1.5	-1.4	0.4	-2.4	x	x
Cc1cc(OCC(=O)Nc2ccncc2)ccc1Br	-10.9	1.5	-33.4	-2.1	0.7	21.5	x	x
Cc1cc(NC(=O)C(C)C)ncc1NC(=O)c1ccco1	x	-6.4	1.8	-2.6	2.2	-16.1	x	x
CCCC(=O)N1CCCC(c2cc(C(=O)Nc3ccccc3)no2)C1 (centres undefined)	x	-4.7	-21.2	-4.2	-8.1	43.9*	-66.9	33.6
Cc1ccc(C(C)C)c(OCc2ccc(C(=O)N/N=C/c3ccc(C(=O)O)cc3)cc2)c1	13.9	-5.6	1.4	-8.0	-8.8	39.5*	24.3*	8.2
CCCc1nc2c(=O)n(C)c(=O)nc-2n(C)n1	58.9*	-3.5	-31.5	-11.4	-16.6	67.8*	37.4*	60.4*
SMILES	Gli-Sufu block	GalR3 antagonist	H9c2 protect	SMARCA2 act	FXN GAA850 act	COUP-TFII inh	VP16 Luc counter	COUP-TFII conf
O=C(Nc1ccc(-c2nc3ccccc3o2)c(O)c1)c1cc(-n2cnnc2)ccc1Cl	11.4	-3.2	1.5	-7.0	-4.1	44.4*	-7.6	17.5
Cc1ccc(NC(=O)C2CCCN(C(=O)c3ccc(Cl)cc3)C2)cc1S(=O)(=O)N1CCOCC1 (centres undefined)	20.7	1.6	-2.0	-5.1	-1.2	37.6*	-7.2	3.0
Brc1ccc(-c2cn3cccnc3n2)cc1	-74.8	-2.5	-11.3	5.0	0.8	-41.7	x	x
O=C(c1cccs1)C1CCN(c2ncnc3sccc23)CC1	x	x	x	x	x	75.8*	11.9	68.5*
COc1ccc(Cl)cc1Nc1nc(-c2sc(NC(=O)C(C)(C)C)nc2C)cs1	15.3	-2.3	-12.2	0.5	-1.0	40.7*	-5.1	41.6*
COc1ccccc1OCc1ccc(C(=O)Nc2ccncc2)o1	12.8	-4.8	-9.9	-4.4	-0.8	38.9*	3.2	15.5
COc1ccccc1N(CC(=O)NC1CCCC1)C(=O)c1oc(C(C)(C)C)cc1C	36.8	-9.3	-8.0	-1.2	-2.5	6.2	x	x
Cc1cc(C(=O)COC(=O)c2ccccc2NCCO)c(C)n1CC1CCCO1 (centres undefined)	23.1	-1.8	-16.0	-3.0	-7.0	43.9*	-98.2	-6.8
CC1=C(C(=O)NC2CCCc3c2cnn3-c2cccc(C)c2C)OCCO1 (centres undefined)	57.3*	0.3	-13.2	-3.5	-3.2	55.9*	-1.8	44.5*
COc1ccc(C(C#N)c2ccc(=O)[nH]n2)cc1 (centres undefined)	2.9	-2.5	-6.3	-0.2	0.5	-14.7	x	x
COC(=O)[C@]12C[C@H](CC(=O)NCc3cccc(C(F)(F)F)c3)C(=O)N(Cc3ccccc3)C1=C[C@H](C(C)(C)C)O[C@@H]2C	x	-5.7	x	-8.6	x	11.9	x	x
CCN(CC(=O)Nc1cccc(S(=O)(=O)N2CCOCC2)c1)Cc1ccccc1	4.9	-2.5	-0.8	-1.7	-2.5	15.5	x	x
COc1cccc(C(=O)NCCN2CCOCC2)c1	3.7	-3.9	-1.9	3.0	1.1	3.3	x	x
COc1cc(NC(=O)CSc2nc3[nH]ncc3c(=O)n2-c2ccccc2C)cc(OC)c1OC	-7.3	4.3	11.0	-0.5	0.5	-0.8	x	x
Cc1ccc(C)c(OCc2cc(C(=O)NC3CCN(Cc4ccccc4)CC3)no2)c1	48.4	-15.4	-11.4	-1.4	-1.1	48.0*	1.2	20.7

Screening results (PubChem)
